Screening results from PubChem BioAssay.
HCV inhibitor: blocks hepatitis C virus. Potency, µM (highest dose often 41.8 µM), for the others: at the top dose activity change, negative = inhibition, most hits filed as inhibitors. 340,000 tested, 3.4% active. Huh7.5.1 HCVcc-Cre infection, luciferase reporter, 44 h; note: potency is the fitted concentration of half-maximal effect
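Compounds are dispensed onto cells plated 4 h earlier at 1,000 per well, with HCVcc-Cre virus (about 0.5 moi) added next. Following 44 h of culture, luminescent signal is measured for 15 sec after 15 min with substrate at room temperature.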
Pf growth 48h: P. falciparum growth inhibition at 48 hours (one generation); 310,000 tested, 5.9% active; P. falciparum luciferase growth in erythrocytes, 48 h; Potency, µM (series often up to 28.7 µM), for inactives: at the top dose activity change, negative = inhibition, actives largely listed as inhibitors; note: potency is the fitted concentration of half-maximal effect
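Cell-based growth assay: transgenic P. falciparum expressing firefly luciferase, cultured in red cells within RPMI 1640 containing 0.5% w/v Albumax, 24 mM bicarbonate and gentamycin. A drop in luciferase activity indicates inhibition.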
HCMV antiviral: inhibitors of human cytomegalovirus; HFF cells, HCMV-luciferase reporter, 72 h; stronger effect = lower value; activity change, negative = inhibition, % at 57.5 µM; 410,000 tested, 4.5% active; in the data active = activity change below about -60%; inconclusive = no clear call, values can overlap the other calls; inactive = above about -39%
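Inhibition of viral replication was scored as loss of reporter luminescence in HFFs infected with HCMV-luciferase (MOI 1 PFU/cell) for 72 h; compounds tested at 2 doses, normalized to buffer and Salinomycin controls.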
Pf growth 96h: inhibits malaria parasite growth, 96 h; P. falciparum luciferase reporter growth, 96 h; Potency, µM (highest dose often 28.7 µM), for inactives: at the highest dose activity change, negative = inhibition, most hits filed as inhibitors; 320,000 tested, 6.9% active; AID 504834; note: potency is the fitted concentration of half-maximal effect
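P. falciparum expressing integrated firefly luciferase grown in erythrocytes (2% hematocrit, 0.05% parasitemia final) with compounds for 96 hours at 37 C, 5% CO2. Growth inhibition read as loss of luminescence after adding luciferase detection reagent.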
The depositor's hits bear a star; ? = inconclusive; nt = no result shown. Only some compounds are listed: those with a hit (about 13% of all), similar ones and a draw of the others. Unless noted, calls come from the whole dose curve; as a rule, active = well fitted inhibition curve with a large enough effect; inconclusive = small, poorly fitted or top-dose-only effect, or another doubt; inactive = no such curve, though single readings can be large or run the other way. % is set by controls: 0 for no effect and ±100 for the full control effect.

SMILES	HCV inhibitor	Pf growth 48h	HCMV antiviral	Pf growth 96h
O=[N+]([O-])c1cccc(S(=O)(=O)Nc2nc3ccccc3nc2Nc2cccc(S(=O)(=O)N3CCCCC3)c2)c1	10µM*	15µM*	-100*	5.2µM*
Cc1nn(-c2ccc3nnc(Br)n3n2)c(C)c1Br	nt	1%	nt	nt
O=C(C[n+]1cccc(CNC(=O)c2ccc(OC(F)F)cc2)c1)Nc1ccccc1Cl	-6%	13µM*	6	?
O=S(=O)(NC1CCc2ccccc21)c1ccc(S(=O)(=O)N2CCCC2)cc1 (stereo unspecified)	11µM*	?	5	?
CCOC(=O)c1cnc2ccc(C)cc2c1Nc1ccc(N(CC)CC)cc1	nt	nt	-106*	nt
COc1ccccc1C(=O)OCCc1ccccc1	-7%	nt	-100*	nt
CC(C)C(NS(=O)(=O)c1cccc2nsnc12)C(=O)NC1CCCCC1 (stereo unspecified)	5%	15%	?	10µM*
O=c1c2sc3ccccc3c2n(Cc2cccc(C(F)(F)F)c2)c(=O)n1-c1ccccc1	nt	nt	-22	nt
CCc1ccccc1NC(=O)CN1C(=O)COc2ccc(S(=O)(=O)N3CCCCCC3)cc21	nt	nt	-2	nt
COc1ccc(Nc2cc(C)nc3nc(C)nn23)cc1Cl	2%	nt	19	3%
CCC(OC(=O)c1cccs1)C(=O)NCc1ccco1 (stereo unspecified)	18%	-5%	41	nt
CCCCn1nc(C(=O)Nc2c(C)n(C)n(-c3ccccc3)c2=O)c2ccccc2c1=O	5%	?	-19	15µM*
COc1ccccc1N1CCN(C(=O)c2ccc3c(=O)n(Cc4ccc5c(c4)OCO5)c(=O)[nH]c3c2)CC1	?	1.5µM*	nt	?
Cn1c(=O)c2cc(NC(=O)CCc3ccccc3)ccc2n1Cc1cccc(C(F)(F)F)c1	nt	nt	-22	nt
Cc1c2cnn(CC(=O)N3CCN(c4ccc(F)cc4)CC3)c(=O)c2c(C)n1Cc1ccccc1F	nt	nt	-18	nt
Cn1c(=O)c2c(nc(SCc3ccccc3)n2Cc2ccc(Cl)cc2)n(C)c1=O	?	?	-19	-29%
COc1ccc(S(=O)(=O)N2CCN(C(=S)NCCc3ccccc3)CC2)cc1	nt	4.1µM*	-1	?
CC(=O)c1cccc(S(=O)(=O)N2CCCC(c3nc4c(nnn4Cc4ccc(C)cc4)c(=O)[nH]3)C2)c1 (stereo unspecified)	0%	?	-28	28%
CCOC(=O)c1ccc(NC(=O)CSc2cc(=O)n(CC)c3ccccc23)cc1	nt	nt	13	nt
c1ccc(OCCSc2nc3ccccc3[nH]2)cc1	-9%	?	4	7.4µM*
COc1cccc(CN(C)C(=O)CC[C@H]2O[C@@H](n3ccc(=O)[nH]c3=O)[C@H](O)[C@@H]2O)c1	nt	nt	22	nt
CCc1ccc(CNC(=O)c2ccc(CS(=O)(=O)Cc3cccc(C)c3)o2)cc1	nt	nt	-11	nt
CCCCOCC1CN(CCCC)S(=O)(=O)c2c(cccc2N2CCCC2)O1 (stereo unspecified)	nt	nt	-32	nt
O=C(NC1CCCCC1)Sc1ccc(Cl)cc1	-25%	13%	14	0%
CCOc1cccc(NC(=O)C2CC(=O)N(C)C(=Nc3cccc(OC)c3)S2)c1 (stereo unspecified)	nt	nt	-2	nt
SMILES	HCV inhibitor	Pf growth 48h	HCMV antiviral	Pf growth 96h
CC(C)(C)c1ccc(C(=O)N2CCCC2c2cccs2)cc1 (stereo unspecified)	-24%	15µM*	-20	?
COC(=O)c1c(-c2ccc(C)cc2)csc1NC(=O)c1c(-c2ccccc2)noc1C	7%	?	-71*	0%
CCC(Sc1nc2ccncc2[nH]1)C(=O)Nc1ccc(F)cc1 (stereo unspecified)	nt	nt	-6	nt
CC(=O)Oc1ccc(N(C(C)=O)S(=O)(=O)c2ccc(C)cc2C)c2ccccc12	?	8.3µM*	-34	2.6µM*
O=C1c2ccc3c4c(ccc(c24)C(=O)N1c1cccc(O)c1)CC3	13%	12%	?	31%
O=C(N/N=C/c1cc([N+](=O)[O-])ccc1O)c1ccc2c(c1)OCCO2	?	-91%	25	99%
C=CCn1c(SCC(=O)Nc2ccccc2OC)nnc1-c1ccccn1	7.9µM*	-10%	18	?
CSc1ccc(CNC(=O)c2cc3cc(S(=O)(=O)N4CCCCC4)ccc3n2C)cc1	nt	nt	-31	nt
CCC(=O)N1CCc2cc(S(=O)(=O)NCCC(=O)NCc3ccc(OC)cc3)ccc21	nt	nt	-3	nt
COc1ccc(CN2CCCC(CNC(=O)c3ccc(F)cc3)C2)c(C)c1C (stereo unspecified)	-7%	-17%	15	10µM*
CC1(c2nnc(-c3ccccc3)o2)CC(c2ccc([N+](=O)[O-])cc2)=NO1 (stereo unspecified)	?	nt	-68*	nt
CC1CCC(NC(=O)C2CCC(CNS(=O)(=O)c3cccc4cccnc34)CC2)CC1 (stereo unspecified)	?	-9%	-1	12µM*
O=C(CSCc1ccc([N+](=O)[O-])cc1)Nc1ccc(S(=O)(=O)N2CCCCCC2)cc1	-24%	?	9	10µM*
COc1cc(OC)cc(-c2c(C#Cc3ccsc3)c3cc(-c4ccc5cc[nH]c5c4)ccc3n2C)c1	-17%	?	-19	1.9µM*
C=CCn1c(=NC(=O)C2COc3ccccc3O2)sc2cccc(OC)c21 (stereo unspecified)	4%	7.4µM*	?	1.2µM*
C=C(C)c1cccc(C(C)(C)NC(=O)Nc2cc(C)ccn2)c1	?	16%	?	?
Cc1ccc(S(=O)(=O)N2CCN(C(=O)NCc3ccc(F)cc3)CC2)c(C)c1	-22%	-29%	-71*	0%
Cc1cccc(NC(=O)/C=C/c2ccc([N+](=O)[O-])s2)c1	11µM*	?	-98*	2.6µM*
c1ccc(-c2nc(N3CCCCCC3)nc(-n3ccnc3)n2)cc1	?	?	-31	31%
COc1ccc(S(=O)(=O)N2CCN(C(=O)c3c(C)nn(-c4ccccc4)c3Cl)CC2)cc1	-12%	0%	31	4.7µM*
CCOc1ccccc1NS(=O)(=O)c1ccc2c(c1)CC(C)N2C(=O)C1CCC1 (stereo unspecified)	nt	nt	-17	nt
O=C(NC1CCC(NC(=O)C(F)(F)C(F)F)CC1)C(F)(F)C(F)F (stereo unspecified)	8%	nt	66	13µM*
Cc1ccc(S(=O)(=O)n2nc(C)c(S(=O)(=O)N3CCC(C)CC3)c2C)cc1	nt	nt	11	nt
COc1ccc(N(C(=O)Cn2nnc3ccccc32)C2(C(=O)NC3CCCC3)CCCCC2)cc1	5.6µM*	13µM*	?	13µM*
O=C(NCCc1csc(-c2ccc(F)cc2)n1)c1ccco1	nt	nt	-10	nt
SMILES	HCV inhibitor	Pf growth 48h	HCMV antiviral	Pf growth 96h
COc1ccc(-c2c[n+]3c(n2-c2c(C)n(C)n(-c4ccccc4)c2=O)CCCCC3)cc1	16%	?	1	14%
Cc1oc2c(c1C(=O)Nc1ccc(OC(F)(F)F)cc1)C1=NCCN1C=N2	nt	nt	-1	nt
Cc1cccc(N2CCc3c2nc2ccc(Br)cc2c3N)c1	10µM*	?	?	-15%
NC(=O)c1cc([N+](=O)[O-])ccc1NCc1ccc(F)cc1	2.5µM*	-23%	-81*	?
Cc1ccccc1C(=O)NC1CCN(CC(=O)Nc2ccccc2Cl)CC1	?	-13%	6	0.93µM*
O=C(Nc1ccccc1)c1cccc(NC(=O)c2ccco2)c1	-10%	nt	7	nt
O=S(=O)(NC1CCCCC1Nc1ccc(Cl)cc1)c1ccccc1 (stereo unspecified)	?	-7%	-31	5%
Cc1nn(C(C)(C)C)c(OC(=O)C(C)(C)C)c1Sc1ccccc1	nt	nt	4	nt
